Assay results: PubChem BioAssay AID1159580 (chemical genetic matrix, 2015)
Among all 5,500 compounds or so, about 2,000 (36%) were called active. Inconclusive results (about 18%) are left out. Rule as the data show it: active = normalized growth mostly below about 0.91 (no sharp cut-off); inconclusive = no clear call, values can overlap the other calls; inactive = mostly above about 0.92. The list shows a part of the results.

Assay: chemical genetic growth profiling, strain panel (AID 1159580);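 also: tested at 20 µM; growth read once vehicle control cultures reached saturation at 30 °C; 1 = growth at the plate median or of vehicle wells; lower values mean less growth of the strain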
Details: S. cerevisiae deletion strains, growth OD

Measured: normalized growth

CC(=O)Oc1ccccc1C(=O)O
inactive: locus YAL021C, strain ccr4, stronger effect = lower value 0.993 | locus YAL026C, strain drs2, stronger effect = lower value 1 | locus YAL030W, strain snc1, stronger effect = lower value 1 | locus YAL040C, strain CLN3, stronger effect = lower value 0.996 | locus YBL061C, strain skt5, stronger effect = lower value 0.989 | locus YBR009C, strain hhf1, stronger effect = lower value 1.03 | locus YBR023C, strain chs3, stronger effect = lower value 1 | locus YBR171W, strain sec66, stronger effect = lower value 0.985 | locus YBR231C, strain swc5, stronger effect = lower value 1.01 | locus YBR279W, strain paf1, stronger effect = lower value 0.992 | locus YCL011C, strain gbp2, stronger effect = lower value 1 | locus YCL016C, strain dcc1, stronger effect = lower value 0.983 | locus YCL061C, strain MRC1 (second series), stronger effect = lower value 1 | locus YCL069W, strain vba3, stronger effect = lower value 1 | locus YCR088W, strain abp1, stronger effect = lower value 0.989 | locus YDL005C, strain med2, stronger effect = lower value 0.985 | locus YDL040C, strain nat1, stronger effect = lower value 0.996 | locus YDR001C, strain nth1, stronger effect = lower value 0.995 | locus YDR069C, strain doa4, stronger effect = lower value 1.01 | locus YDR137W, strain rgp1, stronger effect = lower value 1 | locus YDR150W, strain NUM1, stronger effect = lower value 0.992 | locus YDR159W, strain sac3, stronger effect = lower value 0.938 | locus YDR195W, strain ref2 1 | locus YDR297W, strain sur2, stronger effect = lower value 1.01 | locus YDR334W, strain swr1, stronger effect = lower value 0.991 | locus YDR335W, strain msn5, stronger effect = lower value 1.03 | locus YDR392W, strain spt3, stronger effect = lower value 0.906 | locus YEL003W, strain gim4, stronger effect = lower value 1.01 | locus YEL037C, strain rad23, stronger effect = lower value 0.998 | locus YEL061C, strain CIN8 (second series), stronger effect = lower value 0.996 | locus YER002W, strain NOP16, stronger effect = lower value 0.988 | locus YER015W, strain faa2, stronger effect = lower value 1.01 | locus YER016W, strain bim1, stronger effect = lower value 0.977 | locus YER111C, strain swi4, stronger effect = lower value 0.985 | locus YER155C, strain BEM2 (second series), stronger effect = lower value 0.996 | locus YFR010W, strain ubp6, stronger effect = lower value 1.09 | locus YGL167C, strain pmr1, stronger effect = lower value 1 | locus YGL173C, strain kem1, stronger effect = lower value 1 | locus YGL227W, strain vid30, stronger effect = lower value 0.989 | locus YGL240W, strain doc1, stronger effect = lower value 1 | locus YGL253W, strain hxk2, stronger effect = lower value 1.03 | locus YHR013C, strain ard1, stronger effect = lower value 0.969 | locus YHR027C, strain rpn1, stronger effect = lower value 1.02 | locus YHR030C, strain SLT2, stronger effect = lower value 1.03 | locus YHR079C, strain IRE1, stronger effect = lower value 1.04 | locus YHR142W, strain chs7, stronger effect = lower value 1.01 | locus YJL092W, strain hpr5, stronger effect = lower value 1 | locus YJL095W, strain BCK1 (second series), stronger effect = lower value 0.989 | locus YJL095W, strain BCK1, stronger effect = lower value 1.05 | locus YJL115W, strain asf1, stronger effect = lower value 0.988 | locus YJL129C, strain trk1, stronger effect = lower value 0.995 | locus YJL154C, strain vps35, stronger effect = lower value 0.989 | locus YJL164C, strain tpk1, stronger effect = lower value 0.999 | locus YJL166W, strain qcr8, stronger effect = lower value 1.01 | locus YJL187C, strain SWE1, stronger effect = lower value 0.987 | locus YJR066W, strain TOR1, stronger effect = lower value 0.978 | locus YKL160W, strain elf1, stronger effect = lower value 0.971 | locus YKR026C, strain gcn3, stronger effect = lower value 0.994 | locus YKR091W, strain srl3, stronger effect = lower value 1 | locus YLL001W, strain dnm1, stronger effect = lower value 0.974 | locus YLL026W, stronger effect = lower value 0.992 | locus YLL041C, strain sdh2, stronger effect = lower value 0.983 | locus YLR027C, strain aat2, stronger effect = lower value 1.01 | locus YLR113W, strain HOG1, stronger effect = lower value 1.01 | locus YLR221C, strain rsa3, stronger effect = lower value 0.996 | locus YLR258W, strain gsy2, stronger effect = lower value 0.997 | locus YLR262C, strain YPT6 (second series), stronger effect = lower value 0.984 | locus YLR320W, strain mms22, stronger effect = lower value 0.975 | locus YLR342W, strain FKS1, stronger effect = lower value 0.997 | locus YLR357W, strain rsc2, stronger effect = lower value 0.964 | locus YLR370C, strain arc18, stronger effect = lower value 1 | locus YLR384C, strain iki3, stronger effect = lower value 0.971 | locus YML120C, strain ndi1, stronger effect = lower value 1.02 | locus YMR058W, strain fet3, stronger effect = lower value 1 | locus YMR125W, strain sto1, stronger effect = lower value 0.997 | locus YMR129W, stronger effect = lower value 0.985 | locus YMR205C, strain PFK2, stronger effect = lower value 1.02 | locus YMR231W, strain pep5, stronger effect = lower value 0.994 | locus YNL071W, strain lat1, stronger effect = lower value 0.998 | locus YNL153C, strain GIM3, stronger effect = lower value 0.994 | locus YNL175C, strain NOP13, stronger effect = lower value 0.989 | locus YNL183C, strain NPR1, stronger effect = lower value 0.997 | locus YNL197C, strain WHI3, stronger effect = lower value 0.995 | locus YNL209W, strain ssb2, stronger effect = lower value 1.02 | locus YNL224C, strain SQS1, stronger effect = lower value 0.988 | locus YNL248C, strain rpa49, stronger effect = lower value 0.956 | locus YNL322C, strain KRE1 (second series), stronger effect = lower value 0.966 | locus YNR049C, strain mso1, stronger effect = lower value 1 | locus YOR001W, strain rrp6, stronger effect = lower value 1.02 | locus YOR070C, strain gyp1, stronger effect = lower value 0.998 | locus YOR080W, strain dia2, stronger effect = lower value 1 | locus YOR083W, strain WHI5 (second series), stronger effect = lower value 1.01 | locus YOR083W, strain WHI5, stronger effect = lower value 0.929 | locus YOR106W, strain vam3, stronger effect = lower value 0.994 | locus YOR231W, strain MKK1, stronger effect = lower value 1.06 | locus YOR265W, strain rbl2, stronger effect = lower value 1.02 | locus YOR270C, strain vph1, stronger effect = lower value 1.04 | locus YOR290C, strain snf2, stronger effect = lower value 0.989 | locus YPL051W, strain arl3, stronger effect = lower value 1 | locus YPL055C, strain LGE1, stronger effect = lower value 0.969 | locus YPL078C, strain atp4, stronger effect = lower value 0.984 | locus YPL106C, strain sse1, stronger effect = lower value 0.976 | locus YPL240C, strain hsp82, stronger effect = lower value 1 | locus YPL241C, strain CIN2, stronger effect = lower value 0.999 | locus YPL256C, strain CLN2, stronger effect = lower value 1.03
